This note sets out measurements from PubChem BioAssay (Tox21).

Experiment [1] in a line: Nuclear factor erythroid 2-related factor 2/antioxidant responsive element (Nrf2/ARE) small molecule agonists: qHTS cell viability counter screen in human keratinocytes (AID 1919968; active = well fitted curve in the direction sought with a large enough effect in the repeat runs; an effect the other way counts as inactive or inconclusive; also: nearly all actives have a fitted effect of over 55% in size; also: potency is read from the fitted curve at half-maximal effect). Put shortly:
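Stably transfected HaCaT (KeratinoSens), 1,500/well. Test agents in DMSO were applied for 23 h, 37 C/5% CO2. CellTiter-Fluor was incubated 1 h before the fluorescence read.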
(In general: Quantitative high-throughput screening tests each substance at several concentrations.)

Experiment [2] in a line: Nuclear factor erythroid 2-related factor 2/antioxidant responsive element (Nrf2/ARE) small molecule agonists: luciferase reporter gene qHTS assay in human keratinocytes (AID 1919969). Also: nearly all actives have a fitted effect of over 35% in size. Also: potency is read from the fitted curve at half-maximal effect. In general terms: A reporter such as luciferase makes a cellular process visible.
Experiment [3] concerns the target KiSS-1 receptor (Homo sapiens) (UniProt Q969F8). In words: Human kisspeptin (KISS1R) small molecule agonists, calcium flux assay in KISS1R-HEK293 cells (AID 1920064; active = well fitted curve in the direction sought with a large enough effect in the repeat runs; an effect the other way counts as inactive or inconclusive). An outline of the steps:
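After overnight (18 h) culture at 37 C/5% CO2, human KISS1R-HEK293 cells received calcium dye for 1 h, then test compound; emission at 540 nm (excitation 480 nm) was tracked for 3 min.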

Experiment [4] can be described thus: G protein-coupled receptor (GPCR) small molecule agonists, calcium flux assay: HEK293 wild type cell line counter screen (AID 1920065). An outline of the steps: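 Following 18 h incubation at 37 C/5% CO2, plates got calcium dye for 1 h; compounds, ATP or DMSO were then pinned in and fluorescence followed kinetically (480/540 nm).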
A general note: A change in cytosolic calcium serves as a functional read-out for many receptors and channels.

Experiment [5] is described as follows: p53 small molecule agonists, cell-based qHTS assay with rat liver microsomes (AID 1963578). Put shortly:
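Agonist mode in p53RE-bla reporter cells, with compounds co-incubated 16 h at 37 C alongside 0.5 mg/mL rat liver microsomes and 0.5 mg/mL NADPH (final), followed by a 2 h LiveBLAzer detection step.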

The nature of experiment [6]: p53 small molecule agonists, cell-based qHTS assay with human liver microsomes: qHTS cell viability counter screen (AID 1963579). Also: nearly all actives have a fitted effect of over 45% in size. Also: potency is read from the fitted curve at half-maximal effect. An outline of the steps:
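Metabolically activated exposure: compounds, human liver microsomes and NADPH (0.5 mg/mL final apiece) were added to p53RE-bla cells seeded 5 h earlier, left 16 h at 37 C, and then assessed for viability by CellTiter-Glo luminescence.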

A short description of experiment [7]: p53 small molecule agonists, cell-based qHTS assay with rat liver microsomes: qHTS cell viability counter screen (AID 1963580). Also: nearly all actives have a fitted effect of over 45% in size. Put shortly: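 Rat liver microsome (0.5 mg/mL final) and NADPH (0.5 mg/mL final) co-incubation with compounds for 16 h at 37 C on HCT-116 p53RE-bla cells; cytotoxicity taken from intracellular ATP luminescence.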
Experiment [8] in a line: p53 small molecule agonists, cell-based qHTS assay: qHTS cell viability counter screen (AID 1963581). Also: nearly all actives have a fitted effect of over 45% in size. Put shortly: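 qHTS counter screen: 16 h compound exposure at 37 C of p53RE-bla HCT-116 cells (4,000 per well, seeded 5 h prior), cell viability by ATP luminescence.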
A short description of experiment [9]: p53 small molecule agonists, cell-based qHTS assay (AID 1963582; active = well fitted activation curve with a large enough effect in the signal ratio in the repeat runs, not every such curve was filed as active; the % refers to the signal ratio). An outline of the steps:
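Measured: fluorescence from cleaved LiveBLAzer substrate. System: p53RE-bla cells, 16 h compound treatment at 37 C, 2 h substrate step at room temperature.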

In experiment [10] the target is 5-hydroxytryptamine receptor 2A (Homo sapiens) (UniProt P28223). In words: 5-hydroxytryptamine receptor 2A (HTR2A) small molecule antagonists, cell-based qHTS assay (AID 1963586). Also: nearly all actives have a fitted effect of over 45% in size. Put shortly:
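CHO cells stably expressing human HTR2A were plated for 18 h at 37 C, then loaded with calcium dye for 1 h. Compounds were preincubated 5 min at room temperature before DOI (4 nM solution) was added. Kinetic fluorescence was read for 3 min.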

The target is the same in experiment [11]. In words: 5-hydroxytryptamine receptor 2A (HTR2A) small molecule agonists, cell-based qHTS assay (AID 1963587). Also: nearly all actives have a fitted effect of over 30% in size. Also: potency is read from the fitted curve at half-maximal effect. An outline of the steps: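 Kinetic calcium-flux fluorescence (2 min, 1 sec intervals) after compound addition in agonist mode. HTR2A-CHO cells were cultured 18 h, then dye-loaded 1 h at 37 C.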
Experiment [12] concerns the target Muscarinic acetylcholine receptor M1 (Homo sapiens) (UniProt P11229). In words: Cholinergic receptor muscarinic 1 (CHRM1) small molecule antagonists, cell-based qHTS assay (AID 1963588). Also: nearly all actives have a fitted effect of over 40% in size. Also: potency is read from the fitted curve at half-maximal effect. Put shortly: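 Compounds were tested at 15 concentrations in three independent runs. Dye-loaded CHRM1-CHO cells were exposed 5 min at room temperature before stimulation by acetylcholine added at 50nM. Intracellular calcium was read kinetically on FDSS for 3 min.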

For experiment [13] the target is unchanged. In words: Cholinergic receptor muscarinic 1 (CHRM1) small molecule agonists, cell-based qHTS assay (AID 1963589). Also: nearly all actives have a fitted effect of over 35% in size. Put shortly:
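Kinetic fluorescence (1 s intervals) of calcium-sensitive dye in human M1 CHO cells after compound addition; cells pre-incubated 18 h at 37 C/5% CO2 and dye-loaded 1 h.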

Experiment [14] addresses Beta-2 adrenergic receptor (Homo sapiens) (UniProt P07550). Kind of experiment: Adrenergic beta2 receptor (ADRB2) small molecule antagonists, cell-based qHTS assay (AID 1963592). Also: series mostly up to about 92 µM; nearly all actives have a fitted effect of over 50% in size. Put shortly:
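Assay format: CHO-ADRB2 cells, 18-20hr seeding at 37C/5% CO2, then compound plus 1nM isoproterenol agonist mix for 0.5hr RT. Homogeneous time-resolved fluorescence cAMP detection after 1hr, expressed as 665/615 nm ratio.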

Experiment [15] has the same target. In words: Adrenergic beta2 receptor (ADRB2) small molecule agonists, cell-based qHTS assay (AID 1963593).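 Also: CHO cells stably overexpressing human ADRB2.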 Put shortly:
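CHO cells stably over-expressing ADRB2 were plated overnight at 37C, then dosed with compounds plus a stimulation mix containing 100uM IBMX and 25uM Ro-20-1724 for 0.5hr at room temperature. cAMP was measured by HTRF competition, 1hr.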

Experiment [16] concerns the target D(2) dopamine receptor (Homo sapiens) (UniProt P14416). In words: Dopamine D2 receptor (DRD2) small molecule agonists, cell-based qHTS assay (AID 1963594). Also: nearly all actives have a fitted effect of over 35% in size. Put shortly: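 cAMP accumulation in DRD2-HEK293 cells measured by HTRF after 1 h detection; compounds added 10 min before NKH477 (200nM […]) forskolin-analogue stimulation, 30 min at room temperature, with Ro20-1724 present at 0.1 mM final.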

Experiment [17] has the same target. Kind of experiment: Dopamine D2 receptor (DRD2) small molecule antagonists, cell-based qHTS assay (AID 1963595; active = well fitted inhibition curve with a large enough effect in the signal ratio in the repeat runs, with a control signal flat; the % refers to the signal ratio). Put shortly:
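HEK293 cells stably expressing DRD2, preincubated with 0.1 mM Ro20-1724 and compounds 10 min, were stimulated with 200 nM NKH477 plus 12 nM quinpirole for 30 min at room temperature; cAMP measured by HTRF (665/620 nm).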

The nature of experiment [18]: cAMP Responsive Elements (CRE) small molecule agonists, cell-based qHTS assay (AID 1963590). Put shortly: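 Test agents in DMSO were incubated 3 h at 37 C/5% CO2 with CRE-bla HEK 293T cells seeded 18 h earlier; LiveBLAzer B/G FRET substrate was added and read after 2 h at room temperature.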
Experiment [19] can be described thus: cAMP Responsive Elements (CRE) small molecule antagonists, cell-based qHTS assay (AID 1963591; active = well fitted inhibition curve with a large enough effect in the signal ratio in the repeat runs, not every such curve was filed as active; the % refers to the signal ratio). An outline of the steps:
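Reporter line CRE-bla HEK 293T in dialyzed-FBS DMEM; cells preincubated 18 h, treated 3 h with compound plus NKH477 (0.25 uM final); LiveBLAzer FRET, 2 h RT.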

Molecules are shown by their SMILES. Values without a mark were called inactive. Inconclusive results are not listed. Calls of active or inactive are those of the source. Unless noted, calls follow the shape of the full dose curve.
% is scaled to controls: 0 for no effect and ±100 for the full control effect.

Chain of 5-hydroxytryptamine receptor 2A (Homo sapiens) (P28223 whole entry, looked up): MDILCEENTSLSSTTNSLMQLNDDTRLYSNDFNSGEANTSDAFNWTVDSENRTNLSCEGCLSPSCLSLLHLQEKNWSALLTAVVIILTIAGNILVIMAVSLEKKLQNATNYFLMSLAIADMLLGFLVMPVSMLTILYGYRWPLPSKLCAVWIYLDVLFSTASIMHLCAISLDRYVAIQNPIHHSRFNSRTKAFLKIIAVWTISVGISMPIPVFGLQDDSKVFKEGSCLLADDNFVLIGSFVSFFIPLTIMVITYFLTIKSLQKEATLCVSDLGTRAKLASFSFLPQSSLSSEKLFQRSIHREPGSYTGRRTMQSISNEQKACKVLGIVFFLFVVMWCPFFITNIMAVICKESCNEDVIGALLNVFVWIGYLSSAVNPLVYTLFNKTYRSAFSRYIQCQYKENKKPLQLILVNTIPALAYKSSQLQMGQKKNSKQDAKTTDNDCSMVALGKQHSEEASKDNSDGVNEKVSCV
Chain of KiSS-1 receptor (Homo sapiens) (Q969F8 whole entry, looked up): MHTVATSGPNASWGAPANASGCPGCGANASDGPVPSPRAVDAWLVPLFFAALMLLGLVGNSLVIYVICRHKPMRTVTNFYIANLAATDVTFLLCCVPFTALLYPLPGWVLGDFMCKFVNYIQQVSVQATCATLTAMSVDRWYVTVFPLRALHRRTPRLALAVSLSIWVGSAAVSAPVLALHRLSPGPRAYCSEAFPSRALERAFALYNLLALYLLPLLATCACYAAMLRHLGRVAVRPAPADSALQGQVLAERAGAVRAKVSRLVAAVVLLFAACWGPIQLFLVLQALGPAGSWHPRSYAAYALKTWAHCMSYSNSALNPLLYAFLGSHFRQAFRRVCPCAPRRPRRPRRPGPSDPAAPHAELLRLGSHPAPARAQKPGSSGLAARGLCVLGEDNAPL
Chain of D(2) dopamine receptor (Homo sapiens) (P14416 whole entry, looked up): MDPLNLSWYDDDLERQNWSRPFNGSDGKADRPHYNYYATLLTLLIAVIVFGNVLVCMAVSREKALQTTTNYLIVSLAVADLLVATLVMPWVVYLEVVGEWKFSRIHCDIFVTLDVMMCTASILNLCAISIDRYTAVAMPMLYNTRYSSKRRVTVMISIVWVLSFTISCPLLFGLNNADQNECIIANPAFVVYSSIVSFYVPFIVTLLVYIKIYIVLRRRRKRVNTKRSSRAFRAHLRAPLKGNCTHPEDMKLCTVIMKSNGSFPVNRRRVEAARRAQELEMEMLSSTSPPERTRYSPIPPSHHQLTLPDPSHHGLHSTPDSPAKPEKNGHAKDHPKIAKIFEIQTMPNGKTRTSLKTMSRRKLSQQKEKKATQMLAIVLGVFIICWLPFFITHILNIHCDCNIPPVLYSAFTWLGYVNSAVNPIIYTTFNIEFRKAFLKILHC
Chain of Beta-2 adrenergic receptor (Homo sapiens) (P07550 whole entry, looked up): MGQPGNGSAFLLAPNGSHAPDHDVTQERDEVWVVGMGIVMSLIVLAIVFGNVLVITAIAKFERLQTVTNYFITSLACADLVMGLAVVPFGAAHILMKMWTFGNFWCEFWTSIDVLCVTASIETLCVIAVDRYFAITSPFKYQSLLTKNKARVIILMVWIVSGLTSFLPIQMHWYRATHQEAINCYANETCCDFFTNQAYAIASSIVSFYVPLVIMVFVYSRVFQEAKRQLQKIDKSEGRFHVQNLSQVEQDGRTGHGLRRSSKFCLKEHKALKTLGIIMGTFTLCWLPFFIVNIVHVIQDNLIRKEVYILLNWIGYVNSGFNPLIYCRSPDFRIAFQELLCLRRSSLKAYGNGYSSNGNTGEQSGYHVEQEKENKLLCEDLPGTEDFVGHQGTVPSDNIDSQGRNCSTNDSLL
Chain of Muscarinic acetylcholine receptor M1 (Homo sapiens) (P11229 whole entry, looked up): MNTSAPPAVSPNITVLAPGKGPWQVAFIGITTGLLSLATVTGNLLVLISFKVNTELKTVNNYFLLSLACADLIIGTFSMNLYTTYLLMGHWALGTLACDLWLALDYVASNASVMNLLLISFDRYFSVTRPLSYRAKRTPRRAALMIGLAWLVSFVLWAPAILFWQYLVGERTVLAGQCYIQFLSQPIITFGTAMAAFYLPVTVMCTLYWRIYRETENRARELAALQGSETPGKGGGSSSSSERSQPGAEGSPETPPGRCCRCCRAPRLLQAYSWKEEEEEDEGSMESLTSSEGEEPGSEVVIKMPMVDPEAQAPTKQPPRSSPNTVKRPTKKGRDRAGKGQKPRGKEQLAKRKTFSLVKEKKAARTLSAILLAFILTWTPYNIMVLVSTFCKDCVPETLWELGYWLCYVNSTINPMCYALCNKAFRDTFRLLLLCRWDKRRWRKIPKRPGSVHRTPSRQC

As for `C[C@]12CCC(=O)C=C1[C@@H]1C[C@@H]1[C@H]1[C@@H]3[C@@H]4C[C@@H]4[C@@]4(CCC(=O)O4)[C@@]3(C)CC[C@@H]12`, the Potency entry in experiment [1], in experiment [2], in experiment [3], in experiment [4], in [5] and in experiment [6] was “inactive” throughout. Also, the Potency entry in experiment [7], in experiment [8], in experiment [9], in experiment [10], in experiment [11] and in [13] was “inactive” throughout. Further, the Potency result in experiment [14], in experiment [15], in experiment [16] and in experiment [17] was “inactive” throughout. Also, the Potency in experiment [12] was 18.3 µM (active).

Take `O=[N+]([O-])c1nccn1CO[C@@H](CO)[C@H](O)CO`: the Potency result in experiment [1], in experiment [2], in [3], in [4], in experiment [6] and in [7] was “inactive” in each case. The Potency entry in experiment [8], in experiment [10], in experiment [11], in experiment [12], in experiment [13] and in [18] was “inactive” throughout. Also, the Potency entry in experiment [19], in [14], in experiment [15], in experiment [16] and in [17] was “inactive” each time.

With `CC(CCc1ccc2c(c1)OCO2)NN` (stereo not drawn), the Potency result in [1], in experiment [2], in [3], in experiment [4], in experiment [6] and in [7] was “inactive” each time. Further, the Potency result in experiment [8], in [10], in [11], in experiment [12], in experiment [13] and in experiment [18] was “inactive” each time. Moreover, the Potency entry in [19], in experiment [14], in [15], in [16] and in [17] was “inactive” in each case.

In the case of `CCCCN(CCC(=O)OCC)C(C)=O`, the Potency result in experiment [1], in [2], in [3], in experiment [4], in [6] and in [7] was “inactive” each time. The Potency result in [8], in experiment [10], in experiment [11], in experiment [12], in [13] and in [18] was “inactive” each time. Besides, the Potency entry in experiment [19], in experiment [14], in experiment [15], in [16] and in [17] was “inactive” each time.

Take `O=C1C=CC(=O)N1c1cccc(N2C(=O)C=CC2=O)c1`: the Potency in experiment [1] was 54.5 µM (active); in experiment [2], 4.86 µM (active); in experiment [6], 40.8 µM (active). The Potency entry in experiment [3], in experiment [4], in [9], in experiment [10], in experiment [12] and in experiment [13] was “inactive” throughout.

Consider `CCCCC(CC)COP(=O)(O)O` (stereo not drawn), for which the Potency entry in [1], in experiment [2], in [3], in experiment [4], in experiment [6] and in experiment [7] was “inactive” each time. Besides, the Potency entry in [8], in experiment [10], in [11], in [12], in [13] and in experiment [19] was “inactive” throughout. Also, the Potency result in experiment [14], in [16] and in [17] was “inactive” in each case.

Take `C1CCCCCCCCCCC1`: the activity change, negative = cytotoxicity in experiment [1] was 0.761% [at 19 µM]; in experiment [6] it was -2.12% [at 13.5 µM]; in [7], 0.482% [at 13.5 µM]; in experiment [8], 9.85% [at 13.5 µM]. Also, the activity, positive = activation in experiment [2] is -8.94% [at 19 µM]. Besides, the activation in experiment [3] was 1.26% [at 15.8 µM]; in [4], -0.978% [at 11.8 µM]; in [11], -0.851% [at 15.9 µM]; in [13] it was -0.458% [at 15.8 µM]; in [18], -0.929% [at 19 µM]; in [16], -2.66% [at 19 µM]. The activity, negative = inhibition in experiment [10] was -15.5% [at 12.7 µM]; in experiment [12], 10.4% [at 12.6 µM]. In addition, the values for the activity change, negative = inhibition in experiment [19], in experiment [14] and in [17] were -1.59% [at 18.9 µM], 0.327% [at 19 µM] and -0.815% [at 18.9 µM], respectively.

In the case of `Fc1ccccc1[C@@H](F)COC1CCC(Nc2ncnc3[nH]ncc23)CC1` (stereo partly drawn), the Potency entry in experiment [1], in [2], in [3], in experiment [4], in experiment [7] and in [8] was “inactive” throughout. Also, the Potency entry in [11], in [12], in experiment [13], in experiment [14], in [15] and in experiment [16] was “inactive” in each case. Besides, the Potency entry in [17] is “inactive”.

Turning to `C[C@H]1C[C@H]2[C@@H]3CCC4=CC(=O)C=C[C@]4(C)[C@@]3(Cl)[C@@H](O)C[C@]2(C)[C@@]1(O)C(=O)CO`, the Potency entry in experiment [1], in [2], in experiment [3], in experiment [4], in experiment [5] and in [7] was “inactive” each time. The Potency entry in experiment [8], in [9], in [14], in experiment [16] and in experiment [17] was “inactive” each time.

`CC1(C)CC(=O)CC(C)(C)N1`: the Potency entry in experiment [1], in [2], in [3], in experiment [4], in experiment [5] and in [6] was “inactive” each time. Also, the Potency result in experiment [7], in [8], in experiment [9], in experiment [10], in experiment [11] and in experiment [12] was “inactive” each time. The Potency entry in experiment [13], in experiment [18], in experiment [19], in experiment [14], in experiment [16] and in experiment [17] was “inactive” in each case.

In the case of `CN1C[C@H]2c3ccccc3Oc3ccc(Cl)cc3[C@@H]2C1`, the Potency entry in experiment [1], in [2], in experiment [3], in experiment [4], in experiment [5] and in experiment [6] was “inactive” throughout. For the same compound, the Potency entry in experiment [7], in experiment [8], in experiment [10], in experiment [13], in experiment [18] and in experiment [16] was “inactive” each time. Also, in experiment [11], the Potency was 23.9 µM (active).

With `Cc1nc(N)nc(N)c1-c1ccc(Cl)c(Cl)c1`, the Potency entry in [1], in experiment [2], in experiment [3], in experiment [4], in experiment [5] and in [6] was “inactive” throughout. Also, the Potency result in experiment [10], in [11], in experiment [13], in [18], in experiment [19] and in experiment [14] was “inactive” throughout. In addition, the Potency result in experiment [16] and in [17] was “inactive” in each case. The Potency in experiment [12] was 7.29 µM (active).
